# Test results as given in the supplement of paper PMC10037445.
# In all, about 2,900 compounds were measured (“NF-kB SEAP reporter activity, fold change vs agonist alone”: median about 0.99, highest 2% from about 2.6 on). The entries come from a sample that favours the highest values as a whole.
# Legend:
# RAW-Dual [1] = experiment: NF-kB SEAP reporter activity, fold change vs agonist alone; higher = enhanced NF-kB activity; conditions: library stock concentration (final ~1000-fold dilution): 10 mM
# Summary of the method: (§1)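 Supernatant from RAW-Dual macrophages was read after 20 hours for IRF by QuantiLuc luminescence and for NF-κB by QuantiBlue absorbance at 620 nm. The cells (50,000 cells/well in DMEM, 384-well plates, 37 °C, 5% CO2) had received 50 nL of library stock by pin tool and, 1 h later, a PRR agonist. Reporter activity is expressed relative to agonist-alone wells as fold change, and wells were flagged cytotoxic if IncuCyte confluency was under 70% of agonist controls in both mask sets.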
# RAW-Dual [2] = experiment: NF-kB SEAP reporter activity, fold change vs agonist alone; cytotoxicity flag (confluency mask): not cytotoxic; higher = enhanced NF-kB activity
# Summary of the method: as §1
# RAW-Dual [3] = experiment: NF-kB SEAP reporter activity, fold change vs agonist alone; cytotoxicity flag (confluency mask): cytotoxic (confluency <70% of control); higher = enhanced NF-kB activity
# Summary of the method: as §1
# [4] = cytotoxicity flag (confluency mask): not cytotoxic, agonist: Imiquimod (TLR7) […]
# [5] = cytotoxicity flag (confluency mask): not cytotoxic, agonist: MPLA (TLR4) […]
# [6] = agonist: ODN 1826 (TLR9) 0.5 ug/mL
# [7] = agonist: Pam2CSK4 (TLR2/6) 0.1 ug/mL
# [8] = agonist: Pam3CSK4 (TLR2/1) 0.1 ug/mL
# [9] = cytotoxicity flag (confluency mask): cytotoxic (confluency <70% of control), agonist: Imiquimod (TLR7) […]
# [10] = cytotoxicity flag (confluency mask): cytotoxic (confluency <70% of control), agonist: MPLA (TLR4) […]
structure (smiles),measurement,setting,value
Nc1nonc1/C(=N\O)Nc1ccc(F)c(Cl)c1,NF-kB SEAP reporter activity,RAW-Dual [1]; [4],0.904
same,NF-kB SEAP reporter activity,RAW-Dual [1]; [5],0.933
Nc1nonc1/C(=N\O)Nc1ccc(F)c(Cl)c1 (library stock concentration (final ~1000-fold dilution): 10 mM),NF-kB SEAP reporter activity,RAW-Dual [2]; agonist: LPS (TLR4) 0.1 ug/mL,1.01
same,NF-kB SEAP reporter activity,RAW-Dual [2]; [6],0.882
same,NF-kB SEAP reporter activity,RAW-Dual [2]; [7],0.938
same,NF-kB SEAP reporter activity,RAW-Dual [2]; [8],0.585
COc1ccc2cc1Oc1ccc(cc1)CC1c3c(cc4c(c3Oc3cc5c(cc3OC)CCN(C)C5C2)OCO4)CCN1C (configuration not stated) (library stock concentration (final ~1000-fold dilution): 10 mM),NF-kB SEAP reporter activity,RAW-Dual [3]; agonist: LPS (TLR4) 0.1 ug/mL,1.44
same,NF-kB SEAP reporter activity,RAW-Dual [3]; [6],0.251
same,NF-kB SEAP reporter activity,RAW-Dual [3]; [7],1.42
same,NF-kB SEAP reporter activity,RAW-Dual [3]; [8],1.01
COc1ccc2cc1Oc1ccc(cc1)CC1c3c(cc4c(c3Oc3cc5c(cc3OC)CCN(C)C5C2)OCO4)CCN1C (configuration not stated),NF-kB SEAP reporter activity,RAW-Dual [1]; [9],1.58
same,NF-kB SEAP reporter activity,RAW-Dual [1]; [10],2.32
CN1CCN(Cc2ccc(NC(=O)Nc3ccc(Oc4ccnc(N)n4)cc3)cc2C(F)(F)F)CC1,NF-kB SEAP reporter activity,RAW-Dual [1]; [9],0.146
same,NF-kB SEAP reporter activity,RAW-Dual [1]; [10],0.248
CN1CCN(Cc2ccc(NC(=O)Nc3ccc(Oc4ccnc(N)n4)cc3)cc2C(F)(F)F)CC1 (library stock concentration (final ~1000-fold dilution): 10 mM),NF-kB SEAP reporter activity,RAW-Dual [3]; agonist: LPS (TLR4) 0.1 ug/mL,0.293
same,NF-kB SEAP reporter activity,RAW-Dual [3]; [6],0.197
same,NF-kB SEAP reporter activity,RAW-Dual [3]; [7],0.0678
same,NF-kB SEAP reporter activity,RAW-Dual [3]; [8],0.129
OC1C=C2CCN3Cc4cc5c(cc4C(C1O)C23)OCO5 (configuration not stated),NF-kB SEAP reporter activity,RAW-Dual [1]; [9],2.07
same,NF-kB SEAP reporter activity,RAW-Dual [1]; [10],1.61
OC1C=C2CCN3Cc4cc5c(cc4C(C1O)C23)OCO5 (configuration not stated) (library stock concentration (final ~1000-fold dilution): 10 mM),NF-kB SEAP reporter activity,RAW-Dual [3]; agonist: LPS (TLR4) 0.1 ug/mL,1.54
same,NF-kB SEAP reporter activity,RAW-Dual [3]; [6],1.05
same,NF-kB SEAP reporter activity,RAW-Dual [3]; [7],0.33
same,NF-kB SEAP reporter activity,RAW-Dual [3]; [8],0.552
CNCCC(Oc1ccccc1C)c1ccccc1.Cl (configuration not stated),NF-kB SEAP reporter activity,RAW-Dual [1]; [4],1.52
same,NF-kB SEAP reporter activity,RAW-Dual [1]; [5],1.15
CNCCC(Oc1ccccc1C)c1ccccc1.Cl (configuration not stated) (library stock concentration (final ~1000-fold dilution): 10 mM),NF-kB SEAP reporter activity,RAW-Dual [2]; agonist: LPS (TLR4) 0.1 ug/mL,1.15
same,NF-kB SEAP reporter activity,RAW-Dual [2]; [6],0.76
same,NF-kB SEAP reporter activity,RAW-Dual [2]; [7],0.791
same,NF-kB SEAP reporter activity,RAW-Dual [2]; [8],1.01
NC(=O)C(=Cn1cnc(-c2cc(C(F)(F)F)cc(C(F)(F)F)c2)n1)c1cncnc1 (library stock concentration (final ~1000-fold dilution): 10 mM),NF-kB SEAP reporter activity,RAW-Dual [2]; agonist: LPS (TLR4) 0.1 ug/mL,0.331
same,NF-kB SEAP reporter activity,RAW-Dual [2]; [6],0.334
same,NF-kB SEAP reporter activity,RAW-Dual [2]; [7],0.13
same,NF-kB SEAP reporter activity,RAW-Dual [2]; [8],0.148
NC(=O)C(=Cn1cnc(-c2cc(C(F)(F)F)cc(C(F)(F)F)c2)n1)c1cncnc1,NF-kB SEAP reporter activity,RAW-Dual [1]; [4],0.765
same,NF-kB SEAP reporter activity,RAW-Dual [1]; [5],0.772
COc1cc2ncnc(Nc3ccc(Oc4ccccc4)cc3C)c2cc1OC.Cl (library stock concentration (final ~1000-fold dilution): 10 mM),NF-kB SEAP reporter activity,RAW-Dual [2]; agonist: LPS (TLR4) 0.1 ug/mL,1.05
same,NF-kB SEAP reporter activity,RAW-Dual [2]; [6],0.422
same,NF-kB SEAP reporter activity,RAW-Dual [2]; [7],0.297
same,NF-kB SEAP reporter activity,RAW-Dual [2]; [8],0.42
COc1cc2ncnc(Nc3ccc(Oc4ccccc4)cc3C)c2cc1OC.Cl,NF-kB SEAP reporter activity,RAW-Dual [1]; [4],1.37
same,NF-kB SEAP reporter activity,RAW-Dual [1]; [5],0.792
CN(C)CC1CCn2cc(c3ccccc32)C2=C(C(=O)NC2=O)c2cn(c3ccccc23)CCO1.Cl (configuration not stated),NF-kB SEAP reporter activity,RAW-Dual [1]; [9],1.68
same,NF-kB SEAP reporter activity,RAW-Dual [1]; [10],2.13
CN(C)CC1CCn2cc(c3ccccc32)C2=C(C(=O)NC2=O)c2cn(c3ccccc23)CCO1.Cl (configuration not stated) (library stock concentration (final ~1000-fold dilution): 10 mM),NF-kB SEAP reporter activity,RAW-Dual [3]; agonist: LPS (TLR4) 0.1 ug/mL,3.03
same,NF-kB SEAP reporter activity,RAW-Dual [3]; [6],0.276
same,NF-kB SEAP reporter activity,RAW-Dual [3]; [7],1.55
same,NF-kB SEAP reporter activity,RAW-Dual [3]; [8],1.77
O=C(Nc1ccc([N+](=O)[O-])cc1O)Nc1ccccc1Br (library stock concentration (final ~1000-fold dilution): 10 mM),NF-kB SEAP reporter activity,RAW-Dual [3]; agonist: LPS (TLR4) 0.1 ug/mL,2.98
same,NF-kB SEAP reporter activity,RAW-Dual [3]; [6],2.14
same,NF-kB SEAP reporter activity,RAW-Dual [3]; [7],0.989
same,NF-kB SEAP reporter activity,RAW-Dual [3]; [8],1.7
O=C(Nc1ccc([N+](=O)[O-])cc1O)Nc1ccccc1Br,NF-kB SEAP reporter activity,RAW-Dual [1]; [9],1.47
same,NF-kB SEAP reporter activity,RAW-Dual [1]; [10],1.48
CS(=O)(=O)Nc1ccc([N+](=O)[O-])cc1Oc1ccccc1,NF-kB SEAP reporter activity,RAW-Dual [1]; [4],0.516
same,NF-kB SEAP reporter activity,RAW-Dual [1]; [5],1.08
O=C(Nc1ccccc1)c1cc([N+](=O)[O-])ccc1Cl,NF-kB SEAP reporter activity,RAW-Dual [1]; [4],1.37
same,NF-kB SEAP reporter activity,RAW-Dual [1]; [5],0.89
CS(=O)(=O)Nc1ccc([N+](=O)[O-])cc1Oc1ccccc1 (library stock concentration (final ~1000-fold dilution): 10 mM),NF-kB SEAP reporter activity,RAW-Dual [2]; agonist: LPS (TLR4) 0.1 ug/mL,1.05
same,NF-kB SEAP reporter activity,RAW-Dual [2]; [6],0.993
same,NF-kB SEAP reporter activity,RAW-Dual [2]; [7],0.937
same,NF-kB SEAP reporter activity,RAW-Dual [2]; [8],0.873
O=C(Nc1ccccc1)c1cc([N+](=O)[O-])ccc1Cl (library stock concentration (final ~1000-fold dilution): 10 mM),NF-kB SEAP reporter activity,RAW-Dual [2]; agonist: LPS (TLR4) 0.1 ug/mL,0.722
same,NF-kB SEAP reporter activity,RAW-Dual [2]; [6],0.873
same,NF-kB SEAP reporter activity,RAW-Dual [2]; [7],0.881
same,NF-kB SEAP reporter activity,RAW-Dual [2]; [8],0.836
FC(F)F.N=C(N)NCCCC1NC(=O)C(CCCCN)NC(=O)C(Cc2ccc(O)cc2)NC(=O)C(CC(=O)O)NC(=O)CNC1=O.O=C(O)C(F)(F)F.O=CO (configuration not stated) (library stock concentration (final ~1000-fold dilution): 10 mM),NF-kB SEAP reporter activity,RAW-Dual [2]; agonist: LPS (TLR4) 0.1 ug/mL,1.23
same,NF-kB SEAP reporter activity,RAW-Dual [2]; [6],0.997
same,NF-kB SEAP reporter activity,RAW-Dual [2]; [7],1.14
same,NF-kB SEAP reporter activity,RAW-Dual [2]; [8],0.899
FC(F)F.N=C(N)NCCCC1NC(=O)C(CCCCN)NC(=O)C(Cc2ccc(O)cc2)NC(=O)C(CC(=O)O)NC(=O)CNC1=O.O=C(O)C(F)(F)F.O=CO (configuration not stated),NF-kB SEAP reporter activity,RAW-Dual [1]; [4],0.972
same,NF-kB SEAP reporter activity,RAW-Dual [1]; [5],1.04
